Experimental data reported in ChEMBL document CHEMBL4513146, “CO-ADD screening of Karazin Kharkiv National University (Ukraine) compounds”.
Potency and affinity values are given separately.

Experiments:
Klebsiella pneumoniae = details: Concentration 32 ug.mL-1;; ASSAY_TEST Inhibition of Bacterial Growth; detection method Absorption (OD600); MEDIA CAMHB; plate type 384well; NBS; CORNING #3640; time 18 hr
Candida albicans = details: Concentration 32 ug.mL-1; ASSAY_TEST Inhibition of Fungal Growth; detection method Absorption (OD530)
Cryptococcus neoformans = details: Concentration 32 ug.mL-1; ASSAY_TEST Inhibition of Fungal Growth; detection method Resazurin; Absorption (OD600-OD570); plate type 384well; NBS; CORNING #3640

Structure (SMILES)	Inhibition (Klebsiella pneumoniae) [%]	Inhibition (Candida albicans) [%]	Inhibition (Cryptococcus neoformans) [%]
C=Cc1ccc(Cn2nc3c(=O)n(-c4cccc(Cl)c4C)ccn3c2=O)cc1	-0.98	-0.15	-8.23
O=c1c2nnc(-c3ccc([N+](=O)[O-])cc3)n2ccn1-c1ccc(F)c(F)c1	12.52	2.2	-9.46
CCc1ccccc1Sc1nccn2c(=O)n(CC(=O)Nc3cc(Cl)c(OC)cc3OC)nc12	-2.45	17.44	-4.37
COc1ccc(C(=O)CSc2nnc3c(=O)n(-c4ccc(F)cc4)ccn23)cc1	10.95	4.42	-10
CC(C)(C)Sc1ccc2nn(CC(=O)Nc3ccc(Cl)cc3)c(=O)n2n1	16.93	5.49	-24.82
Cc1ccc(-c2cc3c4nn(CC(=O)Nc5ccc(Br)cc5)c(=O)n4ccn3n2)cc1C	-3.52	9.45	-8.46
O=C(Cn1nc2c(Oc3ccccc3)nccn2c1=O)Nc1ccc(Cl)cc1	8.01	-0.31	-10.29
Cc1c(Cl)cccc1-n1ccn2c(=S)[nH]nc2c1=O	8.12	2.5	-13.36
CCCCn1c(=O)c2sccc2n2c(CCC(=O)Nc3ccc(OC(F)(F)F)cc3)nnc12	7.36	-0.1	-18.58
Cc1nnc2ccc(S(=O)(=O)N(Cc3cccc(F)c3)c3cc(F)cc(F)c3)cn12	10.98	-1.03	-12.8
CCCCOc1ccc(-c2cc3c4nnc(SCC(=O)Nc5cccc(C)c5C)n4ccn3n2)cc1	1.05	-0.05	-18.62
Cc1ccccc1Oc1nccn2c(=O)n(CC(=O)Nc3cc(F)ccc3F)nc12	13.37	-0.39	-8.18
COC(=O)c1ccc(CN(c2ccc(Cl)cc2)S(=O)(=O)c2ccc3nncn3c2)o1	0.53	-1.37	-1.27
COc1ccc(CNC(=O)Cn2nc3c(SCc4ccc(Cl)cc4)nccn3c2=O)cc1	2.51	1.91	-11.5
COc1cccc(Oc2nccn3c(=O)n(CC(=O)Nc4cccc(Br)c4)nc23)c1	6.87	0.25	-8.58
Cc1cc(C)c(NC(=O)CSc2nc3ccccc3n3c(C)nnc23)c(C)c1	10.14	1.31	-7.76
CCCCn1c(=O)c2sccc2n2c(=O)n(CC(=O)N(C)c3ccccc3)nc12	-1.65	-0.48	-15.83
Cc1cc(Br)ccc1NC(=O)Cn1nc2c(SC3CCCCC3)nccn2c1=O	10.86	1.51	-21.25
Cc1cccc(CN(c2ccc(F)cc2)S(=O)(=O)c2ccc3nnc(C)n3c2)c1	6.15	1.93	-4.65
COc1ccc(CNC(=O)Cn2nc3c(Oc4cccc(C)c4C)nccn3c2=O)cc1	3.56	-0.71	-3.17
COc1ccc(NC(=O)Cn2nc3c(Sc4ccccc4)nccn3c2=O)cc1	7.48	1.47	-16
Cc1ccc(Oc2nccn3c(=O)n(CC(=O)Nc4cc(F)ccc4F)nc23)cc1	10.7	4.41	-11.42
CC(C)c1nnc2c(=O)n(CC(=O)Nc3cccc(F)c3)c3ccccc3n12	24.07	3.13	-19.58
CCc1ccccc1Sc1nccn2c(=O)n(CC(=O)Nc3ccc(OC)cc3)nc12	0.32	4.23	-13.58
CC(C)Cn1c(=O)c2sccc2n2c(=O)n(CC(N)=O)nc12	-1.97	-1.59	-19.03
O=C(Cn1nc2c3cc(-c4ccc(F)cc4)nn3ccn2c1=O)Nc1ccccc1	5.09	9.56	-11.97
COc1cccc(NC(=O)Cn2nc3ccc(-c4ccc(Cl)cc4)nn3c2=O)c1	5.27	2.11	-14.88
COc1ccc(N2CCN(C(=O)Cn3nc4ccc(-c5ccc(Cl)cc5)nn4c3=O)CC2)cc1	-0.61	7.77	-9.26
